Bioassay records as filed in PubChem.
Hits are enriched below; roughly 19% of the tested compounds scored in any of these assays.
HepG2 tox = counter-screen for TGF-b inhibitors: cytotoxicity in HepG2 cells; AID 588856; Potency, µM (top dose mostly 46.1 µM), usual class: cytotoxic; HepG2 CAGA-GFP viability, ATP luminescence, 18 h; 410,000 tested, 0.76% active
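CellTiter-Glo luminescence gave cytotoxicity after 18 hours at 37 degrees C. The cells were HepG2 CAGA-GFP in 1% FBS DMEM, stimulated with 500 pg/mL TGF-beta after compound addition. %Activity was normalised to no-cell wells (complete cell-killing) and DMSO (no toxicity), and curves were fitted and classified.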
TDP1 inh = inhibitors of human tyrosyl-DNA phosphodiesterase TDP1. 350,000 tested, 0.28% active. Potency, µM (titrated, usually from 130 µM), actives largely listed as inhibitors. Q9NUW8. AID 485290. recombinant TDP1, AlphaScreen DNA substrate cleavage; also: nearly all actives have a fitted effect of over 40% in size
Target sequence (Q9NUW8 whole entry, looked up): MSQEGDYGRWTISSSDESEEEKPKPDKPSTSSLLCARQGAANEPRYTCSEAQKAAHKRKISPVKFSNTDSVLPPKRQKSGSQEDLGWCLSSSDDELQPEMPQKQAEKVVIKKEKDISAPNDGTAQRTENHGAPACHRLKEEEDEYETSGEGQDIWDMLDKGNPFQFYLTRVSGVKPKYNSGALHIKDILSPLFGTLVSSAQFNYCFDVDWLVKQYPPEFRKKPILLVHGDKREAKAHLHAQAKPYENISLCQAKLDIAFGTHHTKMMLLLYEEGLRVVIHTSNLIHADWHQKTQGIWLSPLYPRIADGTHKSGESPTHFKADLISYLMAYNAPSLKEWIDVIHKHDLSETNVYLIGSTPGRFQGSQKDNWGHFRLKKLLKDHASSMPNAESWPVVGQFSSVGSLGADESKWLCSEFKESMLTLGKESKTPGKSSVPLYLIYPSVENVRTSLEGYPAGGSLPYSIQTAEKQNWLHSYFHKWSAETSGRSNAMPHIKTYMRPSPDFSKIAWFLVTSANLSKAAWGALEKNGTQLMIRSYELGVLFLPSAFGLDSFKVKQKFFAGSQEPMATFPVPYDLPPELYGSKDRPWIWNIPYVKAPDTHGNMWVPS
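Enzyme-compound mixtures sat 15 min at room temperature, followed by a 5 min reaction with 15 nM final substrate and 10 min with AlphaScreen beads. Recombinant human Tdp1 was used at 1 nM final.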
DT40 TDP1 no CPT = qHTS for Inhibitors of human tyrosyl-DNA phosphodiesterase 1 (TDP1): qHTS in cells in absence of CPT. Potency, µM (titrated, usually from 46.2 µM), usual class: inhibitors. 420,000 tested, 15% active. AID 686978, 2013. DT40 Tdp1-/- hTDP1 cells, no CPT, ATP luminescence, 48 h; also: nearly all actives have a fitted effect of over 55% in size
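Growth kinetics read by CellTiter-Glo luminescence after ≥48 hr at 37 °C. Cells: DT40 Tdp1-/- stably carrying human TDP1, 400 per well, compound exposure in the absence of CPT (DMSO vehicle).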
IL-1B inflam inh = blocks inflammasome-driven IL-1 beta release; THP-1 LPS/ATP IL-1B secretion, AlphaLISA, 16 h; active compounds read low; 360,000 tested, 4.7% active; activity change, % at 57.5 µM; in the data active = activity change below about -50%; inconclusive = mostly about -30% to -49%
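Secreted IL-1B measured by AlphaLISA bead assay after 16 h compound exposure of THP-1 cells; compounds (final up to 57.5 uM) added 1 h before LPS (250 ng/mL) and ATP (1.25 mM) stimulation; lower signal means less secretion.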
TDP1 cell CPT = DT40-hTDP1 cell growth loss with CPT. Potency, µM (top dose mostly 46.2 µM), actives largely listed as inhibitors. 420,000 tested, 12% active. chicken DT40 Tdp1-/-;hTDP1 cells + 20 nM CPT, ATP luminescence, 48 h. AID 686979; also: nearly all actives have a fitted effect of over 55% in size
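Chicken DT40 Tdp1-/- cells complemented with human TDP1, 400 cells/well, exposed to compounds plus 20 nM camptothecin for at least 48 h at 37 C; viability read as ATP content by CellTiter-Glo luminescence.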
TGFb inhibitor = TGF-b pathway inhibition. Potency, µM (series often up to 46.1 µM), most hits filed as inhibitors. 410,000 tested, 1.2% active. HepG2 CAGA-GFP TGF-b/SMAD3 reporter, GFP fluorescence, 18 h; TGF-beta stimulated, 500 pg/mL final; also: nearly all actives have a fitted effect of over 65% in size
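Using HEPG2 CAGA-GFP reporter cells at 1000 cells/well, we pinned test compounds, stimulated with recombinant TGF-beta (500 pg/mL final) and measured total well GFP after 18 h.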
Of the large screens only hits and unclear results are named; the others gave an inactive call; ! = not active in a repeat. Unless noted, calls follow the shape of the dose curve; as a rule, active = well fitted curve in the direction sought with a large enough effect; inconclusive = small, poorly fitted or top-dose-only effect, or another doubt; inactive = no such curve, though single readings can be large; an effect the other way counts as inactive or inconclusive.

COc1ccc(NC(=O)CSCC(=O)Nc2ccc(S(=O)(=O)N3CCCC3)cc2)cc1	none
CCOc1cc(C)c(S(=O)(=O)Nc2ccc(F)cc2)cc1C	DT40 TDP1 no CPT 16µM, TDP1 cell CPT 16µM, TGFb inhibitor inconclusive
O=C(COc1ccccc1)Nc1ccc2nc(SCC(=O)N3CCOCC3)sc2c1	DT40 TDP1 no CPT 14.6µM, TDP1 cell CPT 18.4µM (no result: IL-1B inflam inh)
CCOC(=O)C1(C)CCCN(C(=O)c2ccccc2F)C1 (stereo not given)	none (no result: TDP1 inh)
CC(=O)c1ccccc1-c1ccc2c(c1)CC(CNC(=O)C[C@@H]1C[C@@H](C)NC(=S)N1)O2 (stereo not given in full)	none (no result: HepG2 tox, TDP1 inh, IL-1B inflam inh, TGFb inhibitor)
Cc1cc(C)c(NC(=O)Cn2nnc(-c3nc(-c4ccncc4)no3)c2N)c(C)c1	none (no result: IL-1B inflam inh, TGFb inhibitor)
COCCn1c(CNC(=O)c2ccccc2C)nc2cccnc21	none (no result: IL-1B inflam inh)
COc1ccc(CNS(=O)(=O)c2ccc3c(c2)C(C)(C)C(=O)N3C)cc1OC	none (no result: IL-1B inflam inh)
COc1ccc(Cl)cc1NC(=O)CN(C)C(=O)c1cccc(-n2cnnn2)c1	none
CC(NC(=O)c1ccco1)c1nnc2n1CCN(Cc1ccc(N3CCCC3)cc1)CC2 (stereo not given)	none (no result: HepG2 tox, TDP1 inh, IL-1B inflam inh, TGFb inhibitor)
CCc1ccccc1N(C)S(=O)(=O)c1cc(-c2cc(C)no2)ccc1OC	DT40 TDP1 no CPT inconclusive, TDP1 cell CPT 13µM
COc1ccccc1NC(=O)n1ncc2c(C)cccc21	none (no result: IL-1B inflam inh)
O=C(CNC(=O)c1ccccc1Cl)OCc1cc(=O)n2ccsc2n1	none (no result: IL-1B inflam inh)
NC(=O)CSc1nnc(NC(=O)C2CC(=O)N(c3ccc(F)cc3)C2)s1 (stereo not given)	DT40 TDP1 no CPT 20.6µM
COc1ccc(/C=C2\SC(=S)N(CCCC(=O)NNC(=O)c3ccccc3O)C2=O)cc1	DT40 TDP1 no CPT 8.2µM, TDP1 cell CPT inconclusive
O=C(Nc1ccccc1)Nc1cccc(-c2cn3cccnc3n2)c1	DT40 TDP1 no CPT inconclusive
Cc1cc(Nc2sc(C(=O)c3ccc(F)cc3)c(N)c2C(=O)Nc2ccc(F)cc2)ccc1Cl	DT40 TDP1 no CPT 3.7µM, TDP1 cell CPT 12µM, TGFb inhibitor inconclusive (no result: IL-1B inflam inh)
COc1ccc(-c2noc(CN(C)S(=O)(=O)c3ccccc3)n2)cc1OC	DT40 TDP1 no CPT inconclusive, TDP1 cell CPT 16µM (no result: TDP1 inh)
COc1ccccc1OCCOc1ccc(C(=O)c2ccccc2)cc1	DT40 TDP1 no CPT inconclusive, TDP1 cell CPT 18.4µM
CC1c2ccccc2N(S(=O)(=O)c2ccccc2)C1C (stereo not given)	DT40 TDP1 no CPT 23µM, TDP1 cell CPT inconclusive (no result: TDP1 inh)
O=S1(=O)c2ccc(Br)cc2N2CCC[C@@H]2CN1Cc1ccc(Cl)cc1	DT40 TDP1 no CPT inconclusive, TDP1 cell CPT inconclusive (no result: TDP1 inh)
N#CC1=C(N)SC(N)=C(C#N)C1c1ccnc2ccccc12	DT40 TDP1 no CPT inconclusive, TDP1 cell CPT inconclusive
CC(C)c1ccc(C2/C(=C(/O)c3ccc(F)cc3)C(=O)C(=O)N2CCCN2CCOCC2)cc1 (stereo not given)	none (no result: TDP1 inh)
COc1ccc(CCNC(=O)C(=O)NCC2OCCN2S(=O)(=O)c2ccc(OC)c(OC)c2)cc1 (stereo not given)	DT40 TDP1 no CPT inconclusive (no result: TDP1 inh)
CCC1CCCCN1CCCNC(=O)Cn1nc(C)n2nc(-c3ccccc3)cc2c1=O (stereo not given)	IL-1B inflam inh inconclusive
CCCN1C(C)C(C(=O)OCC)=CN(Cc2cccc(I)c2)S1(=O)=O (stereo not given)	DT40 TDP1 no CPT 16µM, TDP1 cell CPT inconclusive, TGFb inhibitor inconclusive
Cc1cc(NC(=O)c2oc3c(c2C)-c2[nH]ncc2CC3)ccc1Br	DT40 TDP1 no CPT 18µM, TDP1 cell CPT inconclusive, TGFb inhibitor inconclusive (no result: IL-1B inflam inh)
